# This is one part of a sample in which hits are shown more often than they occur.
# nsP2pro inh: blocks chikungunya virus nsP2 protease peptide cleavage; FRET peptide cleavage, nsP2pro, fluorescence 1 h; Potency, µM (titrated, usually from 24.9 µM), inactives show top-dose activity change, negative = inhibition, hits mostly inhibitors; hit rate 1.1% among 31,000; AID 1964107; note: nearly all actives have a fitted effect of over 60% in size
#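 Purified recombinant nsP2pro (150 nM final) in 10 mM Tris-HCl pH 8.0 with 0.01% Tween 20 was preincubated 15 min at room temperature with compound (7 concentrations, up to 25 uM). FRET peptide 2 substrate (2.5 uM final) was then added; fluorescence was read after 1 h.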
# CHIKV nsP2 cell: inhibits CHIKV nsP2 protease in cells | shares compounds with nsP2pro inh | cell-based CHIKV nsP2 protease reporter assay | Potency, µM (top dose mostly 51.1 µM), for inactives: top-dose activity change, negative = inhibition, hits mostly inhibitors | hit rate 10% among 450 | AID 1964100; note: nearly all actives have a fitted effect of over 70% in size
# CHIKV NSP2 FL: full-length CHIKV NSP2 protease inhibition, selectivity; shares compounds with nsP2pro inh; hit rate 39% among 410; Full-length CHIKV NSP2 protease enzymatic counterscreen; Potency, µM (top dose mostly 50.7 µM), for the others: at the highest dose activity change, negative = inhibition, actives largely listed as inhibitors; AID 1964101; note: nearly all actives have a fitted effect of over 65% in size
# Furin counter: selectivity counter-screen for CHIKV nsP2 protease inhibitors: human furin; shares compounds with nsP2pro inh; Potency, µM (titrated, usually from 50.6 µM), without a hit: at the highest dose activity change, negative = inhibition, actives largely listed as inhibitors; Recombinant human furin enzymatic counterscreen, fluorogenic substrate; AID 1964102; hit rate 6% among 410
# nsP2 NS23 pep: nsP2pro inhibition on native NS2/3 peptide substrate; shares compounds with nsP2pro inh; Purified CHIKV nsP2 protease, endogenous NS2/3 peptide cleavage; Potency, µM (titrated, usually from 51 µM), for the others: at the highest dose activity change, negative = inhibition, actives largely listed as inhibitors; hit rate 34% among 410; AID 1964103; note: nearly all actives have a fitted effect of over 55% in size
# Papain counter: selectivity counter-screen for CHIKV nsP2 protease inhibitors: papain | hit rate 5% among 410 | Potency, µM (top dose mostly 51 µM), for inactives: top-dose activity change, negative = inhibition, most hits filed as inhibitors | shares compounds with nsP2pro inh | AID 1964104 | purified papain protease activity, enzymatic inhibition
# Target sequence (P00784 whole entry, looked up): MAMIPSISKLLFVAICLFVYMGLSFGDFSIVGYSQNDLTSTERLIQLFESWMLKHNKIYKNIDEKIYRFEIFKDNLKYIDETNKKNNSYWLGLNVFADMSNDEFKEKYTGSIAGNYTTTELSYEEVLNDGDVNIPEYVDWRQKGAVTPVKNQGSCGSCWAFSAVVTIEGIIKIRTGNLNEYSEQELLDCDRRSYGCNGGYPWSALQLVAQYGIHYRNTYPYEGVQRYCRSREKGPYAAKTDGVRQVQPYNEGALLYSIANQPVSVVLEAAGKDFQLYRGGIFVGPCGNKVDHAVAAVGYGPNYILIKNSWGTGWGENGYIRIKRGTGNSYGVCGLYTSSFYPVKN
# nsP2pro conf qHTS: confirmation of CHIKV nsP2 protease inhibitors | shares compounds with nsP2pro inh | CHIKV nsP2 protease enzymatic activity, qHTS | Potency, µM (titrated, usually from 25.5 µM), inactives show at the top dose activity change, negative = inhibition, usual class: inhibitors | hit rate 43% among 410; note: nearly all actives have a fitted effect of over 75% in size
# HCV NS3 4A cs: HCV NS3/4A protease inhibition, counterscreen | shares compounds with nsP2pro inh | HCV NS3/4A protease biochemical counterscreen | Potency, µM (doses to about 50.9 µM), most hits filed as inhibitors | hit rate 20% among 410; note: nearly all actives have a fitted effect of over 55% in size
# * = called active by the depositor; i = inactive; ? = inconclusive; [ ] = remark or other dose. Calls come from the whole dose curve. % is set by controls: 0 for no effect and ±100 for the full control effect; potency is the fitted concentration of half-maximal effect.
SMILES,nsP2pro inh,others
CCNC(=O)N[C@@H]1C=C[C@@H](c2c(C)nn(-c3ccc(C(C)(C)C)cc3)c2C)C1,-6%[39.2 µM],
COc1ccc(F)cc1-c1ccc(CN2CCC(NC(=O)c3ccc(Cl)cc3)C2)cc1 (configuration not stated),i,
Cc1ccc(CNC(=O)c2nc(SCc3ccccc3F)ncc2Cl)cc1,11µM*,CHIKV nsP2 cell=45%;CHIKV NSP2 FL=-3%;Furin counter=-2%;nsP2 NS23 pep=8%;Papain counter=-3%;nsP2pro conf qHTS=7%;HCV NS3 4A cs=i
O=C(O)c1ccc(-n2cccc2/C=C2\SC(=O)N(Cc3ccc(Br)cc3)C2=O)cc1,i,
COc1ccc(CNC(=O)C2CCC(CNS(=O)(=O)c3ccc4c(c3)CCCC(=O)N4)CC2)cc1 (configuration not stated),-10%,
COc1ccccc1-c1nc(-c2cccc(C(=O)O)c2)no1,-5%,
COC(=O)CCNC(=O)C1CN(S(=O)(=O)c2cccs2)CC12CCCCC2 (configuration not stated),-5%,
FC(F)(F)c1ccccc1-c1nc(NCc2ccc(-c3ccncc3)cc2)c2ccccc2n1,-11%,
CCCCCC/C=C\CCCCCCCC(=O)O,10%,
O=C(NC1CCNCC1)[C@@H]1CC[C@@H]2CN1C(=O)N2OS(=O)(=O)O,-2%,
COc1cc(Nc2nc(-c3ccncc3)nc3ccccc23)ccc1F,4%,
CN1CCc2cccc3c2[C@H]1Cc1ccc(O)c(O)c1-3,3.1µM*,CHIKV nsP2 cell=?;CHIKV NSP2 FL=26µM*;Furin counter=23µM*;nsP2 NS23 pep=16µM*;Papain counter=14%;nsP2pro conf qHTS=5µM*;HCV NS3 4A cs=i
CCn1c(=O)c(-c2ccn[nH]2)cc2c(C)nc(N)nc21,4%,
Cc1nn(CCC#N)c(C)c1[C@@H]1C=C[C@@H](NC(=O)c2cccs2)C1,?,CHIKV nsP2 cell=4%
O=C(O)[C@@H]1C(=CCO)O[C@@H]2CC(=O)N12,13%[10 µM],
CC1=CC2(O)/C=C/C(C)(O)CC(O)/C=C/C(=O)OC23C(=O)NC(CC(C)C)C3C1C (configuration not stated),-16%[10 µM],
COc1cc(CCN)ccc1O,?,CHIKV nsP2 cell=8%;CHIKV NSP2 FL=-3%;Furin counter=3%;nsP2 NS23 pep=-4%;Papain counter=-8%;nsP2pro conf qHTS=-15%;HCV NS3 4A cs=i
c1ccc(-c2cnc(Nc3ccc(OCCN4CCCC4)cc3)s2)cc1,127%,
O=C(NCc1ccnc2[nH]ccc12)c1cncc(Br)c1,-24%[39.2 µM],
Cc1ccc(OCC(=O)N2CCN(CCc3ccncc3)CC2)cc1,-27%,
Cc1ccccc1C1=CCN(c2ncc(NC(=O)c3ccc(Cl)cc3)cc2C(=O)O)CC1,?,CHIKV nsP2 cell=-5%
CC(=O)Nc1sc2c(c1-c1nc3ccccc3s1)CCNC2,i,
COc1ccc(C2(C(=O)N3CCCC(Cn4c(C)nc5cccnc54)C3)CCCCC2)cc1 (configuration not stated),i,
COc1cccc(NC(=S)N2CCN(c3ncc(C(F)(F)F)cc3Cl)CC2)n1,-29%,
C=C1/C(=C/C=C2\CCC[C@]3(C)[C@@H]([C@H](C)CCCC(O)(C(F)(F)F)C(F)(F)F)CC[C@@H]23)C[C@@H](O)C[C@@H]1O,7%,
SMILES,nsP2pro inh,others
O=C(NCc1ccnc2[nH]ccc12)c1ccccc1Cl,4.5µM*,CHIKV nsP2 cell=24µM*;CHIKV NSP2 FL=4.7µM*;Furin counter=-15%;nsP2 NS23 pep=19µM*;Papain counter=-10%;nsP2pro conf qHTS=12µM*;HCV NS3 4A cs=3µM*
COc1ccc(OC)c(N2C(=O)C(Cl)=C(N3CCCCC3)C2=O)c1,?,CHIKV nsP2 cell=-11%;CHIKV NSP2 FL=16µM*;Furin counter=-7%;nsP2 NS23 pep=?;Papain counter=-18%;nsP2pro conf qHTS=7.1µM*;HCV NS3 4A cs=i
Cc1cc(N[S+](=O)([O-])c2ccc(NC(=O)Cc3nc4ccc(Cl)cc4[nH]3)cc2)no1,i,
O=C(Cc1ccc(Cl)c(Cl)c1)Nc1ccc([S+](=O)([O-])Nc2ccccn2)cc1,-3%,
O=C(c1cc(-c2ccc(Cl)cc2)c2nncn2n1)N1CCOCC1,-3%[39.2 µM],
COC1CCCN(C(=O)c2cnc(Cc3c(Cl)cccc3Cl)[nH]c2=O)C1 (configuration not stated),0%,
Cc1oc(-c2ccc(C(=O)NCCCOC(C)C)cc2)nc1CS(=O)(=O)c1ccccc1,-18%,
CCOC(=O)c1ccc(NC2SC(=O)N(Cc3cccc(C(=O)O)c3)C2=O)cc1 (configuration not stated),7.9µM*,CHIKV nsP2 cell=-6%
C[C@@H]1CN(C(=O)c2cccc(N3CCNC3=O)c2)C[C@@]1(O)C1CC1,i,
Cc1ccc(-c2nc3cccc(C)n3c2Nc2ccc3c(c2)OCO3)o1,26%,CHIKV nsP2 cell=102%;CHIKV NSP2 FL=-13%;Furin counter=-6%;nsP2 NS23 pep=-12%;Papain counter=-15%;nsP2pro conf qHTS=-6%;HCV NS3 4A cs=i
O=C(NCCc1c[nH]c2ccc(O)cc12)c1ccc2ccccc2c1O,2%,
Cc1cc(C(=O)N[C@@H]2CCC[C@@H](C(=O)NC3CC3)CC(=O)N(C)C2)nn1C,i,
COC[C@H]1OC(=O)c2coc3c2[C@@]1(C)C1=C(C3=O)C2CCC(=O)[C@@]2(C)C[C@H]1OC(C)=O (some centres not stated),9.9µM*,CHIKV nsP2 cell=-1%;CHIKV NSP2 FL=-11%;Furin counter=-6%;nsP2 NS23 pep=-17%;Papain counter=-7%;nsP2pro conf qHTS=-25%;HCV NS3 4A cs=i
CS(=O)(=O)n1cc2c(n1)CN([C@H]1CO[C@H](c3cc(F)ccc3F)[C@@H](N)C1)C2,9%,
